Shown are actives, neighbours in structure and some others; about 21% of the full set was active somewhere.
CYP2C19 act: increases human CYP2C19 enzyme activity; recombinant CYP2C19, luciferin-H EGE luminescence; active compounds read high; 0 = fully inhibited enzyme, 1 = untreated enzyme; activation factor at 5 µM; 96,000 tested, under 10 active;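 active means activation factor of at least 2 at 5 µM in the primary screen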;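 further: 0 = wells with 2.5 mM tranylcypromine and 1 = vehicle-only wells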
MRP1 act: activators of MRP-1; H69AR cells + doxorubicin, viability rescue, CellTiter-Glo; viability increase, % at 10 µM; 140,000 tested, 0.61% active; AID 799;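 active means viability gain under doxorubicin at or above a set limit, the compound median plus 3 SD, cut at about 4.7% in these data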;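 further: MRP-1 overexpressing cells given doxorubicin 25 µM after compound pretreatment; 18-22 h compound pretreatment then 72 h with doxorubicin before readout; 0% = doxorubicin-only wells and 100% = vehicle-treated cells without doxorubicin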
CYP2C9 inh: human CYP2C9 inhibition | CYP2C9 Supersomes, luciferin-H conversion, luminescence | inhibition, % at 5 µM | 96,000 tested, 20% active;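 active means blocking of liver enzyme CYP2C9 beyond about 50% at 5 µM, limit read from the data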
Target sequence (P11712 whole entry, looked up): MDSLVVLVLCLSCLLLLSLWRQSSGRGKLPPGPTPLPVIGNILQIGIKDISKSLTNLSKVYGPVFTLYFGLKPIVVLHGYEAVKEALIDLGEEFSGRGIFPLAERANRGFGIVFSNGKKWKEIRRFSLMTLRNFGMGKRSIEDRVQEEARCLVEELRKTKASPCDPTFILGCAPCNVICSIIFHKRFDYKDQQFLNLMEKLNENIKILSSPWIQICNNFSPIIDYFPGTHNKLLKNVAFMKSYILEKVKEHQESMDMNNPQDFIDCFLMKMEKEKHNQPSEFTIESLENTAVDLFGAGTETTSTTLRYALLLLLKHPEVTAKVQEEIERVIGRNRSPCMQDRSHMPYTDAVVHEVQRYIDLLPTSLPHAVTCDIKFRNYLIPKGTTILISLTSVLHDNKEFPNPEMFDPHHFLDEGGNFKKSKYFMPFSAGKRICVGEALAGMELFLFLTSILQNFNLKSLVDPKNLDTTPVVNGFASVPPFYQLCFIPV
MRP resist rev: reverses drug resistance mediated by MRP | H69AR cells + 2 uM doxorubicin, CellTiter-Glo, 72 h | 85,000 tested, 0.04% active | differential viability (reversal), % at 10 µM;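 active means viability drop by adding the cancer drug above about 55%, with treated viability meeting a 40% cutoff, limit read from the data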;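 further: viability without doxorubicin minus viability with 2 µM doxorubicin for each compound; larger differential means the compound sensitizes cells more to doxorubicin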
CYP2C19 inh: blocks human cytochrome P450 2C19 | P33261 | CYP2C19 Supersomes, luciferin-H EGE luminescence, 30 min | inhibition, % at 5 µM | 96,000 tested, 21% active | AID 778;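 active means CYP2C19 inhibition above a set limit at 5 µM in the primary screen, cut at about 50% in these data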;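 further: plate controls were negative control wells for no effect and 2.5 mM tranylcypromine positive control for full effect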
CYP2C9 activ: increases human cytochrome P450 2C9 activity; recombinant CYP2C9, luciferin-H conversion, luminescence; active compounds read high; factor 1 = untreated enzyme, 0 = blocked; 96,000 tested, 1.4% active; activation factor at 5 µM; P11712; AID 1024;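 active means activation factor of 2 or more for CYP2C9 at a 5 µM dose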;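 further: 0 = sulfaphenazole-blocked wells and 1 = vehicle-only wells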
An asterisk follows results filed as active; nt = no result shown.

SMILES	CYP2C19 act	MRP1 act	CYP2C9 inh	MRP resist rev	CYP2C19 inh	CYP2C9 activ
Cc1c(NC(=O)CSc2ccccc2C(=O)Nc2cccnc2)c(=O)n(-c2ccccc2)n1C	1.1	0	9	4	-6	0.9
Cc1nc2ccc(NS(=O)(=O)c3ccc(C)c(C)c3)cc2s1	0.7	-2	77*	nt	33	0.2
Cc1ccc(C(C)C)c(OCCn2c(=O)oc3ccccc32)c1	0.1	-3	82*	18	92*	0.2
O=C(COc1ccc2ccccc2c1)NN1C(=O)c2ccccc2C1=O	nt	-1	nt	nt	nt	nt
CN(C)c1ccc(NC(=O)Nc2cccc(Cl)c2)cc1	0.7	-1	16	13	33	0.8
CC1CCN(C(=O)COC(=O)c2cc(Cl)cc(Cl)c2N)CC1	0.5	2	-133	14	46	2.3*
C=CCn1c(O)c(N=NC(=O)c2ccc3c(c2)OCO3)c2ccccc21	1	-3	-4	nt	2	1
O=C(Nc1cccc(Cl)c1)C1C2CCC3C(CCC21)C3(Cl)Cl (stereo unspecified)	nt	-2	nt	nt	nt	nt
COc1ccc(C2C3=C(Nc4ncnn42)c2ccccc2CC3)cc1OC (stereo unspecified)	0.4	-2	36	6	55*	0.6
COC(=O)CC1=C(C(=O)OC)C(c2ccncc2)C(C#N)=C(N)O1 (stereo unspecified)	0.2	0	80*	-8	80*	0.2
FC(F)(F)c1cccc(N2CCN(c3ccc4nnc(-c5ccccc5)n4n3)CC2)c1	1.1	-4	2	nt	-14	1
CCOC(=O)N1CCN(C(=O)c2cnn(-c3ccccc3)c2NC(=O)c2ccccc2F)CC1	1.1	-1	-24	3	-10	1.2
COC(=O)C(NC(C)=O)(Nc1nc2ccc(C)cc2s1)C(F)(F)F (stereo unspecified)	0.3	-1	78*	-5	75*	0.2
COCCCNC(=O)CN(c1ccc(Cl)c(Cl)c1)S(C)(=O)=O	0.7	-4	-3	-3	30	1
O=C(Nc1ccc(Cc2ccc(NC(=O)C3CC3)c(O)c2)cc1O)C1CC1	0.9	-2	70*	8	13	0.3
CC(C)c1nc(SCC(=O)c2ccccc2)c2c(=O)n(C)c(=O)n(C)c2n1	1	-4	9	nt	-2	0.9
Cc1cc2c(=O)n(Cc3ccco3)c(SCC(=O)c3ccc(Cl)s3)nc2s1	0.4	0	76*	-8	57*	0.2
Cn1c(=O)c2c(nc(NCc3cccnc3)n2Cc2cccc(C(F)(F)F)c2)n(C)c1=O	0.5	-1	69*	-11	53*	0.3
Cc1ccc(-c2cc(C(=O)NCc3ccccn3)no2)cc1	0.5	0	47	0	46	0.5
COC(=O)c1cccc(NC(=O)Cn2nnc3ccccc32)c1	0.4	-4	96*	13	64*	0
O=C(c1ccccc1)N1CCCc2ccccc21	nt	0	nt	3	nt	nt
Oc1ccc(C2Nc3cccc4cccc(c34)N2)c(O)c1	0.3	-1	nt	-18	66*	nt
CC(Sc1nncn1C)C(=O)Nc1nnc(-c2ccccc2)s1 (stereo unspecified)	0.9	0	51*	-2	12	0.5
CCCN(CC(=O)Nc1ccc(Cl)cc1Cl)C(=O)/C=C/c1cc(OC)ccc1OC	nt	2	nt	nt	nt	nt
CCOC(=O)Nc1cccc(C(=O)O)c1	nt	-1	nt	10	nt	nt
SMILES	CYP2C19 act	MRP1 act	CYP2C9 inh	MRP resist rev	CYP2C19 inh	CYP2C9 activ
CCN(CC)C(=O)CSc1nc2ncc(Br)cc2[nH]1	0.3	0	44	11	69*	0.6
COc1ccc(N2C(=O)CC(NCCNc3ccc([N+](=O)[O-])cn3)C2=O)cc1 (stereo unspecified)	nt	0	nt	nt	nt	nt
CCCN(CC(=O)Nc1ccc(C(N)=O)cc1)CC(=O)Nc1ccc(Cl)cc1Cl	nt	0	nt	nt	nt	nt
[O-]/[N+](=C\c1ccncc1)c1ccc(Br)cc1	nt	-3	nt	1	nt	nt
O=C(NC1CCCCC1)c1ccc(Cn2cc(Cl)cn2)cc1	1	-1	27	12	-1	0.7
Cc1cc(C(=O)NCc2ccc(C(=O)O)o2)c(C)o1	1	0	5	nt	0	1
Cc1cc(C)c2c(N)c(C(=O)c3cccc(Cl)c3)sc2n1	nt	2	nt	nt	nt	nt
O=C1/C(=C\c2ccco2)SC(=S)N1c1ccccc1	nt	4.7*	nt	nt	nt	nt
CCC1S/C(=N\S(=O)(=O)c2cccs2)N(C2CCCCC2)C1=O (stereo unspecified)	0.2	-1	57*	-3	79*	0.4
CC1CCCC(N2C(=O)NC(NC(=O)c3ccco3)(C(F)(F)F)C2=O)C1C (stereo unspecified)	0.4	-2	43	4	63*	0.6
CN(C)CCCNC(CC(=O)Nc1cccc([N+](=O)[O-])c1)C(=O)O (stereo unspecified)	nt	0	nt	nt	nt	nt
CCC(C)NC(=O)C(Cc1ccccc1)n1cccc1 (stereo unspecified)	0.4	-2	60*	4	62*	0.4
C/C(=N\NC(=O)c1nn(C)cc1Br)c1cccc(NC(=O)C2CCCC2)c1	0.7	-1	-62	nt	28	1.6
CCC(c1nnnn1C(C)(C)C)N1CCN(c2cc(Cl)ccc2C)CC1 (stereo unspecified)	0.6	0	79*	4	39	0.2
C=CCn1c(CCNC(=O)c2ccccc2F)nnc1SCC(=O)Nc1nc2ccccc2s1	0.7	-1	59*	-6	29	0.4
Cc1ccc(C)c(N(CC(=O)NCc2ccc3c(c2)OCO3)C(=O)CCC(=O)Nc2ccccn2)c1	0.4	-2	50*	3	63*	0.5
O=C(Nc1cccnc1)c1ccc(S(=O)(=O)N2CCCCCC2)cc1	0.4	-1	73*	-1	62*	0.3
Cc1cccc(-c2nc(CSc3nc4c(c(=O)[nH]3)CCC4)c(C)o2)c1	nt	0	nt	nt	nt	nt
CC(C)(C)NC(=O)C1CCCN(S(=O)(=O)c2cccc3cccnc23)C1 (stereo unspecified)	0.6	-3	-166	11	37	2.7*
C=C(Cl)COc1cc(C)cc2oc(=O)cc(CC)c12	0.6	0	52*	10	43	0.5
O=C(Nn1cnnc1)c1ccccc1CCc1ccccc1	0.8	1	36	4	20	0.6
CNc1nn(-c2cccc(Cl)c2)nc1N	0.8	-6	23	-34	18	0.8
CC(=O)NN1C(=O)/C(=C\c2ccc(C)cc2)SC1=S	0.5	11*	-3	nt	52*	1
OCCNc1ncnc2c1ncn2Cc1ccccc1	0.7	1	4	-5	33	1
Brc1ccc2[nH]c3c(N4CCc5ccccc5C4)ncnc3c2c1	0.9	-3	92*	-1	6	0.1
O=C(CSc1nc2nc(-c3cccs3)cc(C(F)(F)F)c2c(=O)[nH]1)NCc1ccco1	0.9	-3	72*	nt	6	0.3
COCC(=O)NCCSc1c(C)[nH]c2ccccc12	0.4	-3	-32	-12	58*	1.3
Cc1ccc(-n2c(SCC(=O)OC(C)C)nnc2-c2ccco2)cc1	0.8	-1	-130	-3	23	2.3*

Screening data as filed in PubChem BioAssay.
